Screening data: PubChem BioAssay, National Center for Advancing Translational Sciences (NCATS)
Hits are enriched below; roughly 2.7% of the tested compounds scored in any of these assays.
12-LOX inh: Primary qHTS assay for inhibitors of human arachidonate 12S-lipoxygenase (ALOX12): Round 2 | purified 12hLO, xylenol orange hydroperoxide absorbance | Potency, µM (doses to about 108 µM), without a hit: at the highest dose activity change, negative = inhibition, actives largely listed as inhibitors | actives 1.1% (n = 580,000) | AID 1671190, 2021; note: potency is the fitted concentration of half-maximal effect; % is set by controls: 0 for no effect and ±100 for the full control effect
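Purified human 12hLO at 150 nM in 25 mM Hepes, 0.01% Triton X-100, pH 7.0, preincubated 15 min at room temperature with compound. Reaction started with 40 uM arachidonic acid, 30 min at room temperature. Hydroperoxide measured by Fe-xylenol orange, 573/405 nm absorbance ratio.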
LDHA inh: qHTS assay for inhibitors of human lactate dehydrogenase; L-lactate dehydrogenase A chain (Homo sapiens), P00338; purified LDHA, NADH/diaphorase-resazurin fluorescence; hits give low values; activity change, % (values are at about 110 or 230 µM); actives 0.15% (n = 480,000); AID 1347041, 2019; in the data active = activity change below about -30%; inconclusive = mostly about -25% to -30%;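 note: plate controls were DMSO wells for no effect and wells without enzyme for full effect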
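Human LDH5 (2 nM) was incubated with 0.06 mM NADH and 0.2 mM pyruvate for 5 min at room temperature in Tris pH 7.4. Remaining NADH was coupled through diaphorase/resazurin, and resorufin fluorescence was read at 0 and 20 min.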
mIDH1 inhibitor: qHTS for Inhibitors of mutant isocitrate dehydrogenase 1 (IDH1): qHTS; Isocitrate dehydrogenase [NADP] cytoplasmic (Homo sapiens), O75874; IDH1-R132H enzyme, NADPH consumption, diaphorase/resazurin fluorescence; Potency, µM (highest dose often 76.6 µM), for inactives: at the top dose activity change, negative = inhibition, actives largely listed as inhibitors; actives 0.093% (n = 390,000); AID 602179, 2012; note: potency is the fitted concentration of half-maximal effect; % is set by controls: 0 for no effect and ±100 for the full control effect; nearly all actives have a fitted effect of over 65% in size
Target sequence (O75874 whole entry R132H, stated change not applied): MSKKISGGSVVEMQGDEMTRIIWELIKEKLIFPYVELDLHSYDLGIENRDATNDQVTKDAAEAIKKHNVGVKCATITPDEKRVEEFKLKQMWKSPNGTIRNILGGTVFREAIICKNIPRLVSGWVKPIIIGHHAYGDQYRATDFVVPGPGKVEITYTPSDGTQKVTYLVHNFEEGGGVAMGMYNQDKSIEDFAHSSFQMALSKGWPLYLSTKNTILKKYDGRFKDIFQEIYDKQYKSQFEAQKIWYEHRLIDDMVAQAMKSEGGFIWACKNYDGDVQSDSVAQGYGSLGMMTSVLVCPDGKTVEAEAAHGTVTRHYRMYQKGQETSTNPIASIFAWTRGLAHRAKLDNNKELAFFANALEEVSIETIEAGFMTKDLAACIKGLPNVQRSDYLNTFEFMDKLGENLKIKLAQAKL
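IDH1-R132H (0.5 ug/mL dispensed) in pH 7.5 Tris buffer was preincubated 30 min with compound, then given a substrate mix of 0.016 mM NADPH and 2 mM alpha-KG for 80 min at room temperature; remaining NADPH was read by diaphorase/resazurin fluorescence.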
Nrf2 activator: qHTS of Nrf2 Activators; AID 624171, 2012; Potency, µM (highest dose often 46.1 µM), for inactives: top-dose activation, usual class: activators; AREc32 ARE-luciferase reporter (MCF7-derived line), luminescence, 24 h; actives 0.31% (n = 410,000); note: potency is the fitted concentration of half-maximal effect; % of control where 0% means no effect; nearly all actives have a fitted effect of over 65% in size
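Luminescent ARE reporter assay in AREc32_Fluc cells: overnight plating at 37 deg C, 24 hr compound incubation, Steady-Glo added, 30 min RT before reading.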
Nrf2 block: Nrf2 qHTS screen for inhibitors. A549 ARE-Fluc reporter, luciferase luminescence, 18-24 h. Potency, µM (top dose mostly 46 µM), for inactives: at the top dose activity change, negative = inhibition, actives largely listed as inhibitors. actives 2.1% (n = 360,000). AID 504444, 2011; note: potency is the fitted concentration of half-maximal effect; % is set by controls: 0 for no effect and ±100 for the full control effect; nearly all actives have a fitted effect of over 60% in size
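Quantitative HTS in A549 cells stably bearing an antioxidant response element-firefly luciferase construct. Inhibition of Nrf2-driven transcription was scored by luminescence after 18-24 h of compound exposure at 37 °C.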
A549 viability: Nrf2 qHTS screen for inhibitors: counterscreen for cytotoxicity. A549 ARE-Fluc cells, CellTiter-Fluor viability, 18-24 h. Potency, µM (series often up to 46 µM), for inactives: top-dose activity change, negative = cytotoxicity, usual class: inhibitors. actives 0.16% (n = 390,000). AID 504648, 2011; note: potency is the fitted concentration of half-maximal effect; % is set by controls: 0 for no effect and ±100 for the full control effect
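Cytotoxicity counterscreen: CellTiter-Fluor fluorescence was measured in A549 ARE_Fluc cells after 18-24 h of compound exposure in a concentration series. The subsequent BugLite luminescent read reports ARE-luciferase activity.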
* marks the source's active call; other numbers are inactive results; ? = inconclusive; / = not tested or not shown; [ ] = remark or other dose. Unless noted, calls come from the whole dose curve; as a rule, active = well fitted curve in the direction sought with a large enough effect; inconclusive = small, poorly fitted or top-dose-only effect, or another doubt; inactive = no such curve, though single readings can be large; an effect the other way counts as inactive or inconclusive.

SMILES | 12-LOX inh | LDHA inh | mIDH1 inhibitor | Nrf2 activator | Nrf2 block | A549 viability
CC(C)c1nc2sc3c(=O)[nH]c(=S)[nH]c3c2c2c1CCCC2 | 25µM* | 0 | ? | 0% | 4% | -1%
Cc1ccc(C(=O)c2oc3ccccc3c2NC(=O)c2cc(-c3ccccc3O)n[nH]2)cc1 | -10% | -6 | 1% | 4% | ? | -1%
CCn1c(COc2ccc(Cl)cc2)nnc1SC1CCc2ccccc2C1=O (stereo not given) | 4% | 20 | 10% | 3% | 26µM* | 0%
Cc1ccccc1N1CC(c2nc3ccccc3n2CCC2CCCCC2)CC1=O (stereo not given) | ? | -6 | -7% | -4% | 23µM* | -2%
CN(C)S(=O)(=O)c1cccc(CSCc2cccc(S(=O)(=O)N(C)C)c2)c1 | -11% | -4 | -5% | 0% | 6.5µM* | 6%
Cc1ccc(NC(=S)/N=C(\N)Nc2nc(C)c3cc(C)c(C)cc3n2)cc1C | 35µM* | -7 | -8% | 1% | -3% | -10%
CCN1C(C(=O)c2ccccc2)=C(OC(=O)COc2ccc(OC)cc2)c2ccccc2S1(=O)=O | -1% | -1 | -2% | -1% | ? | ?
Cc1ccc(S(=O)(=O)Nc2nc3ccccc3nc2NCc2ccco2)cc1 | -1% | 0 | 2% | 22µM* | ? | -4%
CSc1nnc(-c2cc3c(s2)-c2ccccc2CC3)o1 | 0% | 1 | 5% | ? | / | 15%
CCOc1ccc(CN(C)c2ccc(S(=O)(=O)N3CCN(C)CC3)cc2[N+](=O)[O-])cc1OC | / | 1 | 0% | 2% | 16µM* | -4%
CCN(CC)c1cc(Cl)c2nonc2c1N | ? | 23 | 5% | 4% | 17% | 13%
Cc1cc(C)nc(SCC(=O)NCC2COc3ccccc3O2)n1 (stereo not given) | -1% | -10 | -14% | 0% | 17% | 1%
COCCn1c(COc2ccccc2-c2ccccc2)n[nH]c1=S | 28µM* | -1 | / | / | / | /
COc1ccc(OC2CCN(S(=O)(=O)c3ccc(C(C)=O)cc3)CC2)cc1 | -7% | 0 | -10% | -1% | 21µM* | -2%
COc1cccc(NC(=O)CSc2nc3ccccc3c(=O)n2C)c1 | 13% | -5 | 0% | 3% | 15µM* | -10%
Cc1ccc2c(C)nc(N/C(N)=N/S(=O)(=O)c3ccccc3)nc2c1 | 0% | -7 | 5% | 3% | 3% | 4%
Nc1nc(N)c2cc([N+](=O)[O-])ccc2n1 | -13% | -30* | 1% | 3% | 28% | -18%
CCn1c(SCc2nc(-c3ccccc3)no2)nnc1-c1cccs1 | 0% | -12 | 4% | 4% | ? | /
CC(C)c1ccc(S(=O)(=O)/N=C2\C=C(NS(=O)(=O)c3ccccc3)C(=O)c3ccccc32)cc1 | 35µM* | 40 | 24% | 11% | ? | -5%
O=C(CSc1nnc(C2CC2)n1C1CC1)Nc1ccc(Cl)c(S(=O)(=O)N2CCCCC2)c1 | -14% | -4 | / | / | / | /
CC(C)C(=O)N1N=C(c2ccccc2NS(C)(=O)=O)CC1c1ccco1 (stereo not given) | -14% | -8 | / | / | / | /
CCNC(=O)c1cccc(NC(=O)c2cc(=O)c3cc(C)ccc3o2)c1 | -33% | -10 | / | / | / | /
COc1ccc(NC(=O)COc2ccccc2C)cc1S(=O)(=O)N1CCCCC1 | ? | -6 | 2% | 3% | ? | -10%
COc1ccc(Cc2c(-c3ccccc3)nc3c4ccccc4ccn23)c(C)c1 | -11% | -6 | / | 5µM* | / | /
CC1CC(C)(C)CC2(C1)NC(=O)N(CC(=O)N1CCN(S(=O)(=O)c3cccs3)CC1)C2=O (stereo not given) | -7% | -2 | -9% | -1% | -4% | -2%
SMILES | 12-LOX inh | LDHA inh | mIDH1 inhibitor | Nrf2 activator | Nrf2 block | A549 viability
COc1c(Cl)cc(Cl)cc1C(=O)Nc1ccc(NC(=O)c2cccs2)cc1 | -9% | -3 | -1% | -1% | 10µM* | -15%
O=c1n(-c2ccc(Cl)cc2)nc2n1CCN(CC1CC1)C2 | 1%[12.5 µM] | / | / | / | / | /
CCCC(=O)N1Cc2ccccc2CC2(CCCCN2CC)C1 (stereo not given) | 13%[6.33 µM] | / | / | / | / | /
FC(F)(F)c1ccccc1CN1CCC(Cc2ccccc2)CC1 | 0.71µM* | -11 | 1% | -1% | 4% | 0%
COc1ccc(-c2csc(N3CCN(c4cc(C)nc5ccccc45)CC3)n2)cc1OC | 16% | -7 | 8% | -1% | 13µM* | 21µM*
O=S(=O)(c1ccc(Oc2ccccc2)cc1)N1CCOCC1 | 9% | -5 | -2% | 0% | / | -1%
COC(=O)C1C(=O)C=C(N)CC1c1ccco1 (stereo not given) | ? | 34 | / | / | / | /
Cc1ccc(CCS(=O)(=O)c2ccc(C(C)(C)C)cc2)cn1 | 15% | -3 | 5% | -1% | 8.2µM* | -4%
CC(NC(=O)c1nn(Cc2ccccc2)c(=O)c2ccccc12)c1ccco1 (stereo not given) | ? | 2 | / | / | / | /
C#CCOc1ccccc1CNC1CCN(Cc2ccccc2)CC1 | ? | -31* | -6% | -1% | 0% | ?
OC(CCCC(O)c1ccccc1)c1ccccc1 (stereo not given) | -13% | -5 | 5% | 0% | ? | 8%
CC1=Nc2cc(C(=O)NCCCOC(C)C)ccc2Sc2ccc(C)cc21 | -3% | -4 | 4% | -1% | 23µM* | -12%
COc1cc(/C=C(/C#N)C(=O)c2ccccc2)cc(Cl)c1OC(C)C | ? | -4 | / | / | / | /
Cc1cccc(N=C2NC(=O)/C(=C/C=C/c3ccco3)S2)c1C | 10µM* | 11 | -2% | ? | -6% | ?
O=C1CCc2c(Cl)cc(Cl)c(O)c21 | 5.6µM* | 7 | / | / | / | /
O=C(CCl)N(C1CCCC1)C1CCS(=O)(=O)C1 (stereo not given) | -26% | -4 | 1% | 29% | 21µM* | -9%
Cn1nnc(NC(=S)NC(=O)c2cc3ccccc3o2)n1 | 2.5µM* | -2 | 7% | 5% | 3% | 0%
O=C(c1ccco1)N(Cc1ccc(Cl)cc1)C1CCS(=O)(=O)C1 (stereo not given) | -14% | -6 | 4% | 1% | 26µM* | -1%
CCNc1oc(-c2ccc(S(=O)(=O)N(CC)CC)cc2)nc1C#N | -24% | -4 | / | / | / | /
CC(=O)c1ccc(OCC(=O)c2ccc3c(c2)OCO3)cc1 | ? | 3 | / | / | / | /
CC1(C)CC(=O)C2=C(C1)NC(=S)C(C#N)C21CCCCC1 (stereo not given) | 7.9µM* | 2 | 13% | 5% | 7% | -1%
O=C(CCCSc1ccccc1)Nc1nc2ccc(F)cc2s1 | -9% | -1 | / | / | / | /
O=C(Nc1nc(-c2ccc(F)c(F)c2)cs1)C1CCCN(C(=O)c2ccoc2)C1 (stereo not given) | -29% | 3 | / | / | / | /
